DRD3 antagonist: D3 dopamine receptor (human) antagonism; P35462; D3R cells, DiscoveRx beta-arrestin luminescence, antagonist mode; hits give low values; max response, negative = inhibition, %; 360,000 compounds, 2.5% hits; in the data active = max response below about -50%; inconclusive = no clear call, values can overlap the other calls
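Cells plated overnight at 1500 cells/well, then exposed to library compounds with dopamine controls for 90 minutes at 37 degrees C. DiscoveRx reagent added for 30–60 minutes at room temperature; luminescence read, quantitative HTS format.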
D3 ag: agonists of human D3 dopamine receptor; P35462; D3R DiscoveRx beta-arrestin cells, luminescence, 90 min; max activation, %; 410,000 compounds, 0.58% hits; in the data active = max activation above about 30%
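Agonist mode: compounds and dopamine controls were applied to plated cells for 90 min at 37 degrees C after an overnight attachment at 1500 cells/well. Luminescent read-out followed 30 - 60 minutes at room temperature with DiscoveRx detection reagent.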
D1 antag: human D1 dopamine receptor antagonism; AID 504652; 360,000 compounds, 3.2% hits; activity change, negative = inhibition, % at 10 µM; HEK293 TREx D1 cells, calcium flux, dopamine EC80; hits give low values; P21728; in the data active = activity change below about -30%
Target sequence (P21728 whole entry, looked up): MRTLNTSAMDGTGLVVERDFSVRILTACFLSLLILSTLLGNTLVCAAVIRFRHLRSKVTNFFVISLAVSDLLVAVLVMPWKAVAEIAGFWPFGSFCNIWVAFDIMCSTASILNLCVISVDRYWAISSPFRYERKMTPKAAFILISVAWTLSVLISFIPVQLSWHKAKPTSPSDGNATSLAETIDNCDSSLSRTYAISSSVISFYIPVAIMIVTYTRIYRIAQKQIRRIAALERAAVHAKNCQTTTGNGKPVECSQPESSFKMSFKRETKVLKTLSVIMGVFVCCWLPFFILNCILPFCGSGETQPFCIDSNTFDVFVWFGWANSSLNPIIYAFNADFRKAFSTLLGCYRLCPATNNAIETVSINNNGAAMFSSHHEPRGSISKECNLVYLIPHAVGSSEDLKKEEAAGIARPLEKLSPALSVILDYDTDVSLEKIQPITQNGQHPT
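Compound effects on dopamine-evoked calcium signalling were measured in tetracycline-induced HEK293 Trex D1 cells. Dopamine at EC80 followed a 180 s compound pre-read, and fluorescence was tracked kinetically for 180 s more.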
D1 potentiator: potentiators of human D1 dopamine receptor; 360,000 compounds, 0.036% hits; potentiation, % at 10 µM; HEK293 TREx D1 cells, calcium flux, dopamine EC20 potentiation; in the data active = potentiation above about 30%
D1 ag: human D1 receptor agonism; activation, % at 2 µM; 360,000 compounds, 1% hits; HEK293 T-REx D1 cells, calcium flux, agonist mode; AID 504660; P21728; in the data active = activation above about 30%
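Agonism was scored from calcium flux recorded over 180 s (1 read/s) after pintool compound addition, following a 10-cycle baseline. Cells were inducible force-coupled HEK293 TREx D1, plated overnight at 30 C and loaded with no-wash calcium dye.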
Hits are given with their value; – = inactive; ? = inconclusive; · = no result shown; ! = not active in a repeat. Rows were chosen to be rich in hits. Some 6% of all compounds tested hit in one or more screens of this group.

SMILES	DRD3 antagonist	D3 ag	D1 antag	D1 potentiator	D1 ag
COc1ccc(NC(=O)c2ccc(COc3ccccc3)o2)c(OC)c1	–	–	-31	–	–
Nc1nc(COC(=O)CCC(=O)c2ccccc2)nc(Nc2ccccc2)n1	–	–	-32	–	–
CN1/C(=C\C(=O)COC(=O)Cn2nnc(-c3ccccc3)n2)C(C)(C)c2ccccc21	–	–	-35.5	–	–
CCc1ccc(OCC(=O)NC(NC(=S)Nc2ccccc2C)C(Cl)(Cl)Cl)cc1 (configuration not stated)	-57	–	–	–	–
COc1cccc(C=Nc2cc(C)cc(C)c2)c1O	–	–	–	–	–
Cc1[nH]c2ccccc2c1CC#N	–	–	–	–	–
Cc1ccc(S(=O)Cc2ccc(C(=O)NC3CCCCCC3)o2)cc1 (configuration not stated)	·	–	–	–	–
O=C1CC(c2cccc(Cl)c2)CC(O)=C1C=NCCCO (configuration not stated)	-90	–	–	–	–
CCOc1ccccc1NC(=O)CN1CCC(C(=O)c2ccc(F)cc2)CC1	?	–	–	–	–
O=C(CCN1CCC(c2ccccc2)C1)c1ccc2c(c1)OCCO2 (configuration not stated)	-66	–	–	–	–
NC(=O)C1(N2CCCCC2)CCN(Cc2ccc(Br)cc2)CC1	-115	–	–	–	–
Cn1c(NCC2CCCCC2)nc2cc(-c3ccsc3)sc2c1=O	-51	–	·	·	·
COc1ccc(C(=O)c2c(-c3ccc(OC)cc3)oc3ccc(-c4cc(OC)c(OC)c(OC)c4)cc23)cc1	–	–	·	·	·
CC(C)C(=O)N1CCN(c2nc(-c3ccc(Cl)cc3)cs2)CC1	–	–	–	–	–
Cc1nc2ccc(S(=O)(=O)NC(C(=O)N3CCN(c4cccc(Cl)c4)CC3)C(C)C)cc2s1 (configuration not stated)	·	–	–	–	–
CCOc1ccccc1NC(=O)CSc1nnnn1Cc1ccccc1	-59	–	–	–	–
COc1ccc(S(=O)(=O)N2CCC(N3CCN(c4ccccc4)CC3)CC2)cc1	·	·	–	–	–
CC(=O)c1cccc(NC(=O)c2c(C)nn(-c3ccc(F)cc3)c2-n2cccc2)c1	·	–	–	–	–
O=C(CCN1C(=O)/C(=C\c2cccs2)SC1=S)Nc1ccc(C(=O)O)cc1	–	–	–	–	–
COc1cc(C)ccc1OCCSc1nc2ccc(NC(=O)c3ccccc3F)cc2s1	·	–	–	–	–
Cc1cc(C)c(NC(=O)C2=COCCO2)c(C)c1	–	–	-33	–	–
CCc1ccc(OCC(=O)Nc2cc3oc4ccccc4c3cc2OC)c(Br)c1	·	–	–	–	–
COc1ccc(NCc2nnc(SCC(=O)c3ccc(OC)cc3)n2C)cc1	–	–	-33	–	–
O=C1CCCc2[nH]c(=O)c(-c3nc(-c4cccc([N+](=O)[O-])c4)cs3)cc21	·	–	–	–	–
Cc1cc(/C=C(\C#N)C(=O)NCC2CCCO2)c(C)n1-c1ccc(Cl)cc1 (configuration not stated)	?	–	-35.0	–	–
SMILES	DRD3 antagonist	D3 ag	D1 antag	D1 potentiator	D1 ag
O=C(c1ccc2c(c1)OCO2)C1CCCN(Cc2cccc(C(F)(F)F)c2)C1 (configuration not stated)	-115	–	–	–	–
COc1cc2c(cc1OC)CN(Cc1ccccc1)CC2	–	–	–	–	–
COCCNC(=S)N1CCN(c2nc(-c3ccc(Cl)cc3)cs2)CC1	–	–	–	–	–
Cc1ccc2c(c1)c(=O)c1ccccc1n2CCCC(=O)Nc1ccc(C)c(C)c1	·	–	–	–	–
CCCCCCCCCC[n+]1cccc(C(=O)N(CC)CC)c1	–	–	–	–	–
COc1ccc(CNC2CCCc3ccccc32)cc1OC (configuration not stated)	–	–	–	–	–
Cc1ccc(CN2C(=O)C(C)Nc3ncnc(N4CCN(c5ccccn5)CC4)c32)cc1 (configuration not stated)	-132	–	–	–	–
COC(=O)C(N)Cc1ccc(Cl)cc1 (configuration not stated)	–	–	–	–	–
COc1ccc(Br)cc1CNC(=O)C1CCCN(S(=O)(=O)N2CC(C)CC(C)C2)C1 (configuration not stated)	–	–	-32.6	–	–
O=C(CN1CCN(S(=O)(=O)c2ccccc2)CC1)Nc1ccc2c(c1)OCO2	–	–	-32	–	–
COc1ccc(N2CCN(C(CNC(=O)c3ccc(C)cc3)c3ccc4c(c3)OCO4)CC2)cc1 (configuration not stated)	·	–	–	–	–
CCc1nnc(NC(=O)c2nc(S(=O)(=O)Cc3ccc(C)cc3)ncc2Cl)s1	-50	–	–	–	–
CCC(Sc1nc2ncccc2o1)C(=O)Nc1ccc(OC)c(OC)c1 (configuration not stated)	·	–	–	–	–
CCC(C)c1ccccc1OCCCN(C)Cc1ccccc1 (configuration not stated)	-60.4	–	–	–	–
CCc1cc2c(cc3c(=O)n(CC(=O)NC4CCCCC4)ncn32)s1	·	–	–	–	–
CCc1ccc2c(CN3CCc4cc(OC)c(OC)cc4C3)cc(=O)oc2c1	–	31	–	–	–
COc1cccc(OC)c1OCC(C)CNCC1CCCO1 (configuration not stated)	-67	–	–	–	–
CC(=O)Nc1ccc(NC(=O)C2CCN(c3c(NC(C)=O)c(C)nn3-c3ccccc3)CC2)cc1	·	–	-36	–	–
CCCNC(=O)Nc1nc2ccccc2s1	–	–	-72	–	–
Cc1ccc(S(=O)(=O)c2ccc([N+](=O)[O-])o2)cc1	-111	–	·	·	·
COC(=O)c1ccc(NC(=O)CCc2c(C)nn(-c3ccc(N4CCOCC4)nn3)c2C)cc1	·	–	–	–	–
CCC(=O)Nc1cccc(-c2nnc(SCC(=O)c3ccccc3)n2C)c1	-52	–	–	–	–
CCCNC(=O)C1(C)CCN(Cc2csc3ccccc23)C1 (configuration not stated)	–	–	·	·	·
CC(C)(C)[C@H](NC(=O)c1ccc(N)c(Cl)c1)C(=O)N1CCC[C@H]1C(=O)N[C@H](C#N)Cc1nn[nH]n1	·	·	–	–	–
COc1ccc(N2CCN(C(=O)c3ccc4c(c3)[nH]c(=S)n3c5ccccc5nc43)CC2)cc1	·	·	-32	–	–
O=C1Nc2ccc([N+](=O)[O-])cc2OC1CCN1CCOCC1 (configuration not stated)	–	–	–	–	–
CC(=O)Nc1ccccc1-c1nc2ccccc2n(C(C)C(=O)Nc2cccc(C)c2C)c1=O (configuration not stated)	·	–	–	–	–
